Source: PubChem BioAssay AID2057 (The Scripps Research Institute Molecular Screening Center, 2009)
Where “and” joins values, the source holds several entries; their conditions need not be identical. Identical values can stand only once. Hit rate of the full screen: of about 320,000 compounds, about 2,100 (0.66%) were called active.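 How the source made its calls: active means inhibition above the mean inhibition of all tested compounds plus 3 SD, set per campaign (cut at about 40% in these data); inactive means the rest.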 Shown is part of a subset that was picked to be rich in actives. The source holds several records for some structures; these can differ, active in one and inactive in another.

target: Induced myeloid leukemia cell differentiation protein Mcl-1 (Homo sapiens) (UniProt Q07820); assay: inhibitors of MCL1 binding to BIM-BH3, primary screen, biochemical, fluorescence polarization (AID 2057); conditions: GST-MCL1 / FITC-Bim-BH3 fluorescence polarization; at 10.9 µM; stronger effect = higher value;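 further: 0% = DMSO wells and 100% = unlabeled Bim-BH3 peptide control; higher means more loss of mP so more displacement of Bim peptide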
Sequence (Q07820 whole entry, looked up): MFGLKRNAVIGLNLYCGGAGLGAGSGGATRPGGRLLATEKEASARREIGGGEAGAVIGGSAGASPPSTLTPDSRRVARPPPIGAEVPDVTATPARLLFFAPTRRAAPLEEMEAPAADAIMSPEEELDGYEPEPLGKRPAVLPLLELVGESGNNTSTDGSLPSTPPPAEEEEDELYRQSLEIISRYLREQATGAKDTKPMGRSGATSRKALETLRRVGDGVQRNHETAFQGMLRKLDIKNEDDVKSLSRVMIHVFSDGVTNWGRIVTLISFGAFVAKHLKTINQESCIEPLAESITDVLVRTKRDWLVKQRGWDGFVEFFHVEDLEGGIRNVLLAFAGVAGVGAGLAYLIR

inhibition, inactive:
CCC(C)CN1CCC(CO)(Cc2ccccc2Cl)CC1 (centres undefined) 0.34%, COc1cc(SC)ccc1C(=O)Nc1cc(C)ccn1 0.12%, CCN(CC(=O)Nc1ccccc1C(F)(F)F)C(=O)CSCc1c(C)noc1C -5.73%, Cn1cccc1/C=C1\SC(=O)N(CC(=O)Nc2ccc(F)cc2)C1=O -0.64%, Cc1cccn2c(=O)c3cc(C#N)c(=O)n(CCCN4CCOCC4)c3nc12 23.2%, COc1ccc(NC(=O)CN(C)C(=O)c2cc(-c3ccc(C)o3)nc3ccccc23)cc1 4.98%, CCOP1(=O)C=C(C(C)(C)C)OC1c1ccc(F)cc1 (centres undefined) -0.66%, Cc1ccc(S(=O)(=O)Nc2nc3ccccc3nc2N2CCc3ccccc3C2)cc1 12.7%, CCC(CC)c1nnc(NC(=O)/C=C/c2ccco2)s1 -2.29%, CC1(OC(=O)C2CCCC2)C(=O)C=C2C=C(c3ccc(C#N)cc3)OC=C2C1=O (centres undefined) 26.9%, COc1ccc(CN2C(=O)C(C)S/C2=N/N=C/c2ccco2)cc1 (centres undefined) 4.92%, CCN(CC)CCNC(=O)c1sc2ncn(CC(=O)Nc3ccc(C)c(Cl)c3)c(=O)c2c1C -4.53%, O=C(COC(=O)/C=C/c1ccc(S(=O)(=O)N2CCCCCC2)cc1)NCc1ccccc1Cl 5.88%, COC(=O)c1ccccc1NC(=O)CSc1nc2c(c(=O)[nH]1)CCC2 0.89%, CCOc1ccc(C2C3=C(CCCC3=O)N(CC(=O)O)C3=C2C(=O)CCC3)cc1 17.6%, C#CCOCCOCCOCCNc1nc(N2CCN(C(=O)CCCCCCCCCCNC(=O)[C@H](CCCCN)n3cc(C)nn3)CC2)nc(N2CCN(C(=O)CCCCCCCCCCNC(=O)[C@H](CO)n3cc(CCCSC)nn3)CC2)n1 14.4%, CCOC(=O)C(Cc1ccccc1)NC(=O)CCC(=O)c1ccc(OC)cc1 (centres undefined) 4.46%, COc1ccc(-c2nc(CS(=O)CC(=O)NCc3ccccc3)c(C)o2)cc1OC (centres undefined) 9.71%, Cc1cccc[n+]1CC(=O)c1ccccc1 9.96%, CN1C(=O)/C(=C\c2cc(Br)cs2)c2ccccc21 -0.58%, CN(C)[C@@H]1C(=O)C(C(N)=O)=C(O)[C@@]2(O)C(=O)C3=C(O)c4c(O)ccc(Cl)c4[C@@H](O)[C@H]3C[C@@H]12 31.5%, CC1CCc2sc(C(=O)NCC(c3ccco3)N3CCCCC3)cc2C1 (centres undefined) -3.03%, CC(=O)Nc1ccc(S(=O)(=O)N2CCC(C(=O)NC3CC3)CC2)cc1 -6.89%, C=CCc1cccc(/C=N/NC(=O)COc2ccc(-n3cnnn3)cc2)c1O 11.2%, COC(=O)N/N=C/c1c[n+]([O-])c2ccccc2[n+]1[O-] 5.75%, COC(=O)C1=C(Nc2ccc(C)cc2)C=C(C)C(C(=O)OC)C1c1ccc(F)cc1 (centres undefined) -0.87%, COC(=O)CCCC1=CC2=CC(=O)C(C)(OC(=O)c3cccs3)C(=O)C2=CN1CC(C)C (centres undefined) 14.8%, O=C(Nn1c(-c2ccc(Cl)cc2)nc2ccccc2c1=O)c1cccnc1Cl 5.2%, CC1CC(=O)N(CC(=O)Nc2cccc(Cl)c2)c2ccccc2S1(=O)=O (centres undefined) -4.67%, O=C(NCCc1ccccc1)C1CC1 3.41%, Cc1ccc(S(=O)(=O)N2CC(C)N(S(C)(=O)=O)C2)cc1 (centres undefined) 7.35%, CCOC(=O)c1oc2c(CN3CCN(CCO)CC3)c(O)c(CC)cc2c(=O)c1-c1nc2ccccc2s1 -0.61%, Cc1ccc(OS(=O)(=O)c2ccc(-c3csc(C)n3)s2)c(C)c1 2.53%, COc1ccc(/C=N/NC(=O)c2ccncc2)cc1CN1CCCc2ccccc21 9.1%, COc1ccc(C2/C=C\CN(S(=O)(=O)c3cccs3)CC(=O)N2Cc2ccc(F)cc2)cc1 (centres undefined) 3.81%, CCCc1nc2c(c(=O)c3ccccc3n2C)c(=O)n1C1CCCCCC1 -7.58%, Cc1cccc(-c2nc(Nc3ccc(O)cc3)c3ccccc3n2)c1 3.74%, O=C(O)C1C2CC2CN1C(=O)c1ccc(Cl)cc1Cl (centres undefined) 0.95%, Cc1ccc(C(=O)NC2CCCC(C)C2C)cc1S(=O)(=O)N1CCCCC1 (centres undefined) -1.76%, O=[N+]([O-])c1ccc(F)cc1Oc1nc(-c2cccnc2)nc2ccccc12 -2.6%, COc1ccc2nc(SCc3ccccc3)nc(C)c2c1 1.99%, Cc1ccc(C(=O)NC(=S)NCCN2CCOCC2)cc1 6.07%, CCNc1nc(N)nc(-c2cc(Cl)ccc2OC)n1 -1.8%, Cc1nn(-c2cc(Cl)ccc2N)c(=O)c2ccccc12 0.14%, COc1ccc(NC(=O)c2cc(-c3ccc(C)o3)nc3ccccc23)cc1 22.5%, CC(=O)N1c2ccc(S(=O)(=O)N3CCC(C(=O)NC4CCCCC4C)CC3)cc2CC1C (centres undefined) 2%, COC(=O)C1=C(C)Nc2ncnn2C1c1ccco1 (centres undefined) 9.97%, O=[N+]([O-])c1cc([N+](=O)[O-])c(Oc2cc(F)cc(F)c2F)cc1NN1CCCCC1 -1.7%, CCN(CC(=O)NCc1cccs1)c1nnnn1-c1ccccc1 3.16%, CCOc1ccc(NC(=O)CCCCCN2C(=O)[C@@H]3Cc4ccccc4CN3C2=O)cc1 6.32%, O=C1N[C@@H](Cc2ccccc2)C(=O)N2[C@@H]3N(S(=O)(=O)c4ccc(F)cc4)c4ccccc4[C@]3(Br)C[C@@H]12 8.03%, COc1ccc(NC(=O)C(=O)NCC(c2ccco2)N2CCc3ccccc3C2)cc1 (centres undefined) 2.73%, COc1cc2c(cc1OC)C(=O)NCC(C)(C)O2 5.06%, Cc1[nH]c2ccccc2c1CCN(Cc1cccs1)C(=S)NC(C)(C)C 7.74%, Cc1cc(NC(=O)CSc2nc3c(cc2C#N)CCCCC3)no1 2.25%, Cc1cccc(C)c1Nc1c(-c2ccccc2O)nc2ncccn12 0.37%, CC[C@@H](C)[C@H](NC(=O)CCc1c(C)c2cc3c4c(oc3c(C)c2oc1=O)CCCC4)C(=O)O 8.32%, O=C(CCCn1c(SCC(=O)c2ccc(F)cc2)nc2ccccc2c1=O)NCc1ccco1 2.72%, Cc1ccsc1C(=O)NCCc1ccco1 7.13%, Cc1cc(Cl)ccc1NNC(=O)c1snnc1C 6.52%, Cc1c(C)c(C)c2[nH]c(=S)[nH]c2c1C -26%, CC(=O)Nc1ccc(Nc2cc(C)nc(Nc3ccc(NC(C)=O)cc3)n2)cc1 -11.2%, CSc1ccccc1C(=O)OCC(=O)N1CCN(C(C)=O)CC1 1.83%, CN(C)/C=C1/Nc2ccccc2C1=O 5.28%, CCOC(=O)c1c(NC(=O)/C=C/c2ccco2)sc(C)c1C -7.18%, Cc1nn(-c2ccc([N+](=O)[O-])cc2)c(N)c1-c1ccccc1 -34.6%, O=C(CN1CCN(S(=O)(=O)c2ccc(Cl)s2)CC1)N1CCCCC1 5.82%, CCC1CCCCN1C(=S)Nc1ccc(SC(F)F)cc1 (centres undefined) 7.19%, Cc1ccc(S(=O)(=O)N[C@@H](Cc2ccccc2)C(=O)N2CCC(C(=O)N[C@H](C(=O)O)C(C)O)CC2)cc1 (some centres undefined) -6.49%, O=C(C1CCC1)N1CCN(S(=O)(=O)c2ccc([N+](=O)[O-])cc2)CC1 -7.38%, Cc1c(Nc2cc(N3CCCC(C)C3)c3nonc3c2[N+](=O)[O-])c(=O)n(-c2ccccc2)n1C (centres undefined) -0.42%, O=C(COC(=O)/C=C/c1ccc(OC(F)F)cc1)NC1CCCCC1 -2.99%

inhibition, active:
COCCn1c(N)c(NCc2ccccc2)c(=O)[nH]c1=O 73.5%, Cc1c(CC(=O)N2CCN(C(=O)C3COc4ccccc4O3)CC2)c(=O)oc2c(O)c(O)ccc12 (centres undefined) 57.5%, COc1ccc(Nc2cc(Cl)ccc2C(=O)O)cn1 62.7%, CC12CCC(C(=O)N(NC(=O)c3ccccc3O)C1=O)C2(C)C (centres undefined) 42.7%, O=C(COC(=O)c1ccccc1C(=O)N1CCN(c2ccccc2)CC1)NCc1ccccc1 51.8%, CN(CCOc1ccccc1)C(=O)c1cc(-c2ccco2)nc2ccccc12 46%, Cc1nnc(NC(=O)/C=C/c2ccco2)s1 53.5%, COc1ccc(Nc2nc(-c3cccnc3)nc3ccccc23)cn1 128%, CCCn1c(O)c(CN2CCCC(C)C2)c(C)c(C#N)c1=O (centres undefined) 57.2%, Cc1ccc(C(=O)NC(=S)Nc2ccc(N3CCOCC3)cc2)cc1 46.3%, Nc1cccc2c1C(=O)N(Cc1nnc(-c3ccccc3Br)o1)C2=O 54.3%, CN1c2ccc(C=O)c3c(C=O)ccc(c23)N(C)C1(C)C 167%, O=c1[nH]c(=S)[nH]c2[nH]c(=S)[nH]c12 92.7%, COCCN(CCOC)c1nc(N)c2c(N)nc3c(c2c1C#N)CC(=O)N3Cc1ccc(Cl)cc1 56.7%, Cc1ccnc(NC(=O)c2ccoc2C)c1 42.1%, COC(=O)c1cc(OCC(=O)NC2CCCc3ccccc32)cc(C(=O)OC)c1 (centres undefined) 40.6%

inhibition, 2.37% (inactive) and 78.5% (active):
COC(=O)[C@H]1[C@H]2C[C@H]3c4[nH]c5ccccc5c4CCN3C[C@@H]2CC[C@@H]1O
